# Hits are enriched below; roughly 1.5% of the tested compounds scored in any of these assays.
# GALK inhibitor: galactokinase (human) inhibition; Potency, µM (doses to about 57.5 µM), for inactives: at the top dose activity change, negative = inhibition, usual class: inhibitors; hit rate 0.007% among 270,000; AID 1868; Purified GALK, Kinase-Glo residual ATP luminescence; P51570; note: potency is the fitted concentration of half-maximal effect
#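 Compounds were pin-transferred into ATP buffer (35 uM final), then GALK plus galactose (5 nM, 100 uM final) was added. After 1 h at room temperature, Kinase-Glo Plus was added and luminescence read after 10 min.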
# TrxR1 substrate: substrates of rat thioredoxin reductase 1. purified TrxR1 substrate turnover, NADPH consumption readout. Potency, µM (titrated, usually from 114 µM), for inactives: at the highest dose activity change, negative = substrate turnover. hit rate 0.01% among 390,000; note: potency is the fitted concentration of half-maximal effect; nearly all actives have a fitted effect of over 50% in size
# Target sequence (O89049 whole entry, looked up): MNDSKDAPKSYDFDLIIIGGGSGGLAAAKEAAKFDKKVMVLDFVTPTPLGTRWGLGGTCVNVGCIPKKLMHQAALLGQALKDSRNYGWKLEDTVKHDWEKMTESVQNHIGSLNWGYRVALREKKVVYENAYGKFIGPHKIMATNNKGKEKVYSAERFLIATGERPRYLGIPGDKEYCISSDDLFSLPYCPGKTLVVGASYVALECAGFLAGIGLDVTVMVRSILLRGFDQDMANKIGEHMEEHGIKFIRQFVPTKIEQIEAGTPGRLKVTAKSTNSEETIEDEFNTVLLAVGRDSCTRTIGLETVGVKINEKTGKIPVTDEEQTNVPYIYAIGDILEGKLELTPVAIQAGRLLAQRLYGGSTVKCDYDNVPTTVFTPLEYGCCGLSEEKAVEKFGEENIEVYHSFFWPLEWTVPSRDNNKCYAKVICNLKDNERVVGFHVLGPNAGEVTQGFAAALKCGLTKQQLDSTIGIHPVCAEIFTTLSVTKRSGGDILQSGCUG
#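 Rat TrxR1, dispensed at 90 nM, was prereduced with 400 uM NADPH (final) for 5 min at ~22 deg C, then incubated with compound 15 min before 400 uM selenite. A first-read NADPH fluorescence drop versus no-compound background flagged substrates.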
# FBPA coupling cs: coupling enzyme interference in Giardia aldolase counter-screen. coupling enzyme system counterscreen, AmpLite Red fluorescence. activity change, negative = inhibition, % at 58.2 µM, hits read low. hit rate 0.67% among 290,000; in the data active = activity change below about -30%
#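 Counterscreen of the coupled detection system alone, without aldolase: glyceraldehyde-3-phosphate coupling enzymes plus AmpLite Red readout. Compounds at 57.5 uM final, 10 min RT preincubation, 20 min RT reaction, fluorescence 525/598 nm.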
# rTrxR1 inhibitor: rat TrxR1 inhibition | O89049 | recombinant rTrxR1, NADPH fluorescence consumption, selenite substrate | Potency, µM (series often up to 114 µM), for inactives: at the top dose activity change, negative = inhibition, most hits filed as inhibitors | hit rate 1% among 390,000; note: potency is the fitted concentration of half-maximal effect; nearly all actives have a fitted effect of over 65% in size
#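 Rat TrxR1 (90 nM in the dispensed reagent) was pre-reduced with 400 uM NADPH for 5 min at room temperature, then incubated with compound for 15 min. After 400 uM selenite was added, NADPH fluorescence (Ex 340/Em 450 nm) was followed for 8 min.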
# Giardia killer: Giardia lamblia killing. Giardia lamblia trophozoite viability. activity change, % at 7.66 µM, hits read low. hit rate 0.15% among 340,000. AID 540267; in the data active = activity change below about -80%; inconclusive = between about -30% and that limit;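 note: parasites exposed to compound for two days anaerobically before the ATP read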
#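 Killing of trophozoites was scored by loss of ATP luminescence after a 48 hrs anaerobic exposure to compounds at 37 deg C, using 100 cells per well.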
# PI4K2A inh: blocks human PI4K2A kinase activity; AID 1346378; hit rate 0.13% among 420,000; activity change, negative = inhibition, % at 76.9 µM; purified PI4K2A, ADP-Glo luminescence, 1 h; stronger effect = lower value; in the data active = activity change below about -50%; inconclusive = mostly about -30% to -49%;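 note: -100% = wells without enzyme as full effect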
#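 PI4K2A activity was measured by ADP-Glo luminescence: enzyme (4 ug/mL stock) and phosphatidylinositol (1.2 mM stock) in Tris pH 7.5/MgCl2/EGTA/Triton X-100 buffer were reacted with ATP (300 microM stock) for one hour at ambient temperature.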
# Starred values were filed as active, the others as inactive; ? = inconclusive; / = no result given; ! = repeats disagree; [ ] = another dose, or the depositor's remark. Unless noted, calls come from the whole dose curve; as a rule, active = well fitted curve in the direction sought with a large enough effect; inconclusive = small, poorly fitted or top-dose-only effect, or another doubt; inactive = no such curve, though single readings can be large; an effect the other way counts as inactive or inconclusive. Unless noted, % is set by controls: 0 for no effect and ±100 for the full control effect.
SMILES,GALK inhibitor,TrxR1 substrate,FBPA coupling cs,rTrxR1 inhibitor,Giardia killer,PI4K2A inh
CC1COc2ccccc2C1=O (centres undefined),/,/,3.5,/,/,/
O=C1ON=C(c2ccc([N+](=O)[O-])cc2)/C1=C/c1ccccc1O,/,3.9%,6.0,17.8µM*,26.7,-5.0
CC1(OC(=O)C2CCCC2)C(=O)C=C2C=C(c3ccsc3)N(Cc3ccco3)C=C2C1=O (centres undefined),-1.1%,-2.5%,-2.0,31.6µM*,4.4,-21.9
CCc1ccc(OCCCSc2nc(-c3ccc(C(C)(C)C)cc3)nc3cc(=O)[nH]n23)cc1,/,3.5%[57.1 µM],/,13.0%[57.1 µM],/,-0.2
COC(=O)[C@]12C[C@H](CC(=O)N3CCCC3)C(=O)N(Cc3ccco3)C1=C[C@H](C(C)C)O[C@@H]2C1CC1,/,/,/,/,/,2.9
Cc1ccc(Cn2c(C)c3cnn(CC(=O)NC4CCCC4)c(=O)c3c2C)cc1,/,-3.3%[57.1 µM],3.1,-3.5%[57.1 µM],-4.7,-1.4
COc1cc(C(=O)NC2CCCCN(Cc3cccc(C(F)(F)F)c3)C2=O)cc(OC)c1OC (centres undefined),/,/,/,/,/,1.8
CCOc1c(N2CCOCC2)cnn(C)c1=O,/,/,/,/,/,-1.3
O=C1/C(=C/C=C/c2ccco2)SC(=S)N1c1ccc(O)cc1,-1.0%,-3.6%,0.7,35.5µM*,-24.1,-19.4
O=C(O[C@H]1[C@H](Cc2ccccc2)NS(=O)(=O)[C@H]2C[C@@H]3C=C[C@]12O3)c1ccccc1Br,/,2.3%,/,8.3%,/,/
COc1ccc(CNC(=O)Cc2c(C)c3c(cc(C)c4c(C)coc43)oc2=O)cc1,/,0.8%,/,15.2%,/,-0.9
O=C(CSC1=NS(=O)(=O)c2ccccc21)Nc1ccccc1,2.5%,6.0%[57.1 µM],0.5,7.94µM*,7.2,-14.5
CCOC(=O)[C@]12CCCCC/C=C\1N(CCc1ccc(Cl)cc1)C(=O)[C@H]2CC(=O)NCCC(C)C,/,/,/,/,/,-5.6
COc1cc(/C=C/c2ccnc3ccccc23)ccc1N(C)C,/,-7.9%,/,-8.9%,/,/
CCOC(=O)Nc1ccc2c(c1)N(C(=O)CCN(CC)CC)c1ccccc1S2=O (centres undefined),-1.3%,5.2%[57.1 µM],2.8,28.2µM*,-5.9,10.2
Cc1ccc(-n2c(C)cc(C(=O)COc3cccnc3[N+](=O)[O-])c2C)cc1,0.6%,1.6%[57.1 µM],-1.6,6.7%[57.1 µM],?,-0.1
O=C(Nc1nc2c(F)cc(F)cc2s1)C1CC(=O)N(Cc2ccco2)C1 (centres undefined),-16.3%,5.7%,-3.8,50.1µM*,-6.8,-7.6
COCc1ccc(C(=O)N2CCCC(CNC(=O)c3ccc(F)cc3)C2)o1 (centres undefined),5.7%,-7.8%,/,35.5µM*,-3.9,0.3
CC(NC(=O)C12CC3CC(CC(C3)C1)C2)C(=O)NN=Cc1ccc([N+](=O)[O-])o1 (centres undefined),/,-9.4%,/,-57.4%,-93.0*,-0.1
C=C1CN(Cc2ccccc2)S(=O)(=O)c2ccccc21,-2.1%,-1.1%,-0.5,28.2µM*!,-20.0,-9.0
CC(NC(=O)c1ccc([N+](=O)[O-])o1)C12CC3CC(CC(C3)C1)C2 (centres undefined),-1.8%,-7.6%[57.1 µM],-2.7,-14.2%[57.1 µM],-86.5*,-6.6
COC(=O)C1=C(C)N(c2ccc(OC)c(OC)c2)C(=O)/C1=C\c1ccco1,-1.2%,-0.3%,0.2,28.2µM*,5.4,6.3
CCOC(=O)[C@]12CCCC3=C1N(CCC3)C(=O)[C@@H](CC(=O)NCc1ccc(OC)c(OC)c1)C2,/,/,/,/,/,-2.2
COc1ccc2c(c1)c1c(c(=O)n(Cc3ccccc3)c(=O)n1CC(=O)Nc1ccccc1OC)n2C,/,4.9%,/,9.9%,/,2.4
CC(C)(C)c1cc(CN(CCO)CCO)cc(C(C)(C)C)c1O,-1.6%,0.0%,-13.7,3.55µM*,-3.2,19.0
SMILES,GALK inhibitor,TrxR1 substrate,FBPA coupling cs,rTrxR1 inhibitor,Giardia killer,PI4K2A inh
CN(C)c1cccc2c1c(NC(=O)Nc1ccc(F)cc1F)nn2C,/,0.4%,-29.1,15.3%,9.2,1.9
C=CCn1c(N)c(C(=O)Nc2ccc(C)c(C)c2)c2nc3ccccc3nc21,2.0%,-4.4%,5.2,5.2%,-0.9,-5.8
COc1cc(CNc2ccc3[nH]c(=O)[nH]c3c2)ccc1OCC(=O)NC(C)(C)C,-4.7%,-4.7%,-30.3*,-20.3%,-4.3,-17.7
COc1ccc(/C=C2\CCCc3c2nc2ccccc2c3C(=O)O)cc1OC,-1.4%,/,-32.8*,/,/,/
Brc1cccc(CNc2nc3ccccc3n2CCN2CCCCC2)c1,-3.7%,5.0%,-2.0,17.6%,-12.1,-5.1
O=C(Cn1ncc(Cl)c(Cl)c1=O)NC1CCCCC1,/,1.3%,/,56.2µM*,7.3,-2.2
O=C(O)CNC(=O)/C(=C/c1ccco1)NC(=O)/C=C/c1ccccc1,-0.3%,3.7%,-17.7,11.1%,-1.3,1.7
COc1cc(/C=C2\CC/C(=C\c3cc(OC)c(O)c(OC)c3)C2=O)cc(OC)c1O,-2.4%,-12.4%,-34.0*,?,-6.4,-1.3
COc1ccc(C(NC(=O)/C=C/c2ccco2)c2ccc(OC)c(OC)c2)cc1OC,1.0%,-7.7%,9.3,4.47µM*,-10.2,-4.5
CN1N/C(=C\c2ccccc2)N=C2C(=O)N(C)C(=O)N=C21,/,10µM*,/,14.1µM*,-104.6*,/
CCOc1ccc(-n2c(SCC(=O)Nc3ccccc3-c3ccccc3)nnc2-c2ccccc2)cc1,/,/,/,/,/,-1.8
Cc1cccc2c3c(ccc12)C1=C(C(=O)C3=O)[C@@H](C)CO1,/,/,-41.6*,/,/,/
O=c1[nH]n(-c2ccc(Cl)cc2)c(=O)c(Cl)c1Cl,2.8%,10.3%[57.1 µM],13.6,22.4µM*,8.6,1.1
O=C(CCl)Nc1ccccc1Sc1ccccc1,0.7%,-3.2%,-6.7,39.8µM*,11.0,3.8
Cc1ccc(/C=[N+](\[O-])c2ccc(N(C)C)cc2)c2nsnc12,8.5%,-14.4%,-41.3*,22.4µM*,7.0,-29.1
Cc1ccc(C(=O)Nc2ccc(C(=O)N3CCCCC3)cc2)o1,17.8%,-7.6%,/,2.5%,-17.8,-52.8*
CC1CCN(c2oc(-c3cccs3)nc2S(=O)(=O)c2ccc(Cl)cc2)CC1,/,-6.2%,/,13.4%,/,-2.4
Cc1cc(C)nc(Sc2ccc([N+](=O)[O-])cc2[N+](=O)[O-])n1,0.9%,-14.8%,1.7,10µM*,11.7,2.7
O=C(NCc1ccco1)c1ccc(Cn2cc([N+](=O)[O-])cn2)o1,-1.0%,-1.1%,-0.4,3.8%,-10.2,3.5
COc1ccc(CC(=O)OCCc2cc3cc(OC)c(OC)cc3c(=O)o2)cc1,/,2.0%,/,17.8µM*,28.1,-3.3
COC(=O)CNC(=O)C1Nc2ccccc2C2C=CCC12 (centres undefined),/,4.2%[57.1 µM],/,8.91µM*,-19.4,-10.3
